Source: PubChem BioAssay (National Center for Advancing Translational Sciences (NCATS))
The list is not random: actives were taken first. Their share in the collection is about 8.2%.
ELG1 DNA repair = qHTS screen for small molecules that inhibit ELG1-dependent DNA repair in human embryonic kidney (HEK293T) cells expressing luciferase-tagged ELG1. HEK293T ELG1-luciferase reporter, luminescence, 16 h; DNA damage induced by 5-fluorouridine. Potency, µM (highest dose often 46.1 µM), actives largely listed as inhibitors. actives 2.3% (n = 330,000). AID 504467, 2011; note: nearly all actives have a fitted effect of over 55% in size
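Reporter activity after DNA damage by 5-fluorouridine is monitored. Compound-treated cells incubate 16 hr at 37 °C, then ONE-Glo is added for 30 min before luminescence reading.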
MCF10A rereplic = A quantitative high throughput screen for small molecules that induce DNA re-replication in MCF 10a normal breast cells. Potency, µM (series often up to 46.1 µM), usual class: activators. AID 624296, 2012. actives 2.9% (n = 350,000). MCF 10A DNA re-replication, Hoechst nuclear intensity, 48 h; note: nearly all actives have a fitted effect of over 50% in size
SW480 rerep = A quantitative high throughput screen for small molecules that induce DNA re-replication in SW480 colon adenocarcinoma cells; SW480 DNA re-replication, Hoechst DNA content imaging, 48 h; Potency, µM (titrated, usually from 46.1 µM), most hits filed as activators; actives 1.8% (n = 340,000); AID 624297, 2012; note: nearly all actives have a fitted effect of over 55% in size
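Per well, 250 cells were exposed to pinned compound for 48 hr. Nuclear DNA was visualised with Hoechst (40 min, 37 C) and total object intensity recorded by fluorescence scanning.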
KB-V1 MDR tox = qHTS assay for MDR1-selective chemotherapeutics: Primary screen using the drug-selected MDR subline cells KB-V1 | KB-V1 MDR cells viability, CellTiter-Glo, 72 h | Potency, µM (doses to about 46.1 µM), most hits filed as cytotoxic | actives 3.4% (n = 400,000) | AID 1347076, 2019; note: nearly all actives have a fitted effect of over 60% in size
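Compound-treated KB-V1 multidrug-resistant cells, 72 h, 37 degrees C; viability by CellTiter-Glo. Fitted qHTS curves give the values.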
KB-3-1 tox = qHTS assay for MDR1-selective chemotherapeutics: Primary screen using the parental adenocarcinoma cell KB-3-1; KB-3-1 viability, CellTiter-Glo ATP luminescence, 72 h; Potency, µM (titrated, usually from 46.1 µM), actives largely listed as cytotoxic; AID 1347075, 2019; actives 1.4% (n = 400,000); note: nearly all actives have a fitted effect of over 60% in size
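Cytotoxicity measured as CellTiter-Glo luminescence after 72 h at 37 C. Compound titrations were pinned onto drug-naive KB-3-1 parental adenocarcinoma cells grown in DMEM with 10% FBS, and normalized data fitted to concentration-response curves.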
A number is an active result; i = inactive; ? = inconclusive; nt = not tested or not shown; [ ] = dose if it differs, or a comment. Calls come from the whole dose curve; as a rule, active = well fitted curve in the direction sought with a large enough effect; inconclusive = small, poorly fitted or top-dose-only effect, or another doubt; inactive = no such curve, though single readings can be large; an effect the other way counts as inactive or inconclusive.

SMILES	ELG1 DNA repair	MCF10A rereplic	SW480 rerep	KB-V1 MDR tox	KB-3-1 tox
CC(=O)N1N=C(c2ccccc2)CC1c1ccccc1 (stereo not drawn)	i	i	i	i	i
Cc1ccc(S(=O)(=O)N(C)Cc2ccc(C(=O)N/N=C/c3ccc(OC(F)F)cc3OC(F)F)cc2)cc1	?	i	i	5.8µM	?
CCOC(=O)C(=O)NNc1cccc(C)c1C	i	8.2µM	i	i	i
O=C(CSCc1cccc(Br)c1)N/N=C/c1ccc2c(c1)OCO2	i	?	?	i	18.4µM
COc1ccc(C(=O)C[n+]2ccc(N(C)C)cc2)cc1	i	?	?	i	5.2µM
O=C(NN=Cc1cccc2ccccc12)C(=O)NN=Cc1cccc2ccccc12	nt	2.3µM	?	i	?
C=Cc1ccc(Cn2c(=O)n(CCCOC)c(=O)c3sccc32)cc1	20.6µM	i	i	i	i
COc1ccccc1Nc1nc(-c2ccccc2)nc2ccccc12	i	i	0.58µM	i	i
CCCC(=O)NC(c1ccc(OC)c(OC)c1)c1c(O)ccc2ccccc12 (stereo not drawn)	i	i	i	?	i
Nc1nccnc1C(=O)OCC(=O)NNC(=O)c1ccccc1	i	i	i	i	i
O=C(N/N=C/c1ccc2c(c1)OCO2)c1ccc(NC(=O)c2ccc(F)cc2)cc1	i	i	i	i	i
COc1ccc(C(=O)COC(=O)c2ccc(NC(=O)c3ccccc3)cc2)cc1	i	i	?	15µM	i
COc1ccc(OC)c(S(=O)(=O)Nc2ccc3oc4c(c3c2)C(=O)CCC4)c1	?	i	i	23µM	i
CC(C)c1ccc(NC(=O)C2CCC(CNS(=O)(=O)c3ccc4c(c3)CCCC(=O)N4)CC2)cc1 (stereo not drawn)	nt	nt	nt	i	i
Clc1cccc(Nc2nc(-c3ccncc3)nc3ccccc23)c1	2.59µM	i	i	?	i
COc1cc(Br)c(CN2C(=O)NC3(CCCCCC3)C2=O)cc1OC	?	i	i	6.5µM	i
Cc1ccc(-c2csc3ncnc(Oc4ccc5c(C)cc(=O)oc5c4)c23)cc1	18µM	i	i	i	i
Cc1cc(C)cc(NC(=O)Nc2ccc(NC(=O)c3ccccc3O)cc2)c1	i	18µM	21µM	i	i
CS(=O)(=O)Nc1ccccc1C(=O)NCCSc1ccc(Cl)cc1	?	i	i	i	i
COc1ccc(-c2ccc(C#N)c(SCC(=O)Nc3sc4c(c3C#N)CCC4)n2)cc1OC	?	2.9µM	2.1µM	?	?
O=c1cc(CO)occ1O	nt	i	i	nt	nt
O=C(Nc1cccc([N+](=O)[O-])c1)c1cnccn1	i	i	i	?	i
COc1cccc(CN(Cc2ccco2)c2cnc(S(C)(=O)=O)nc2C(=O)Nc2cccc(Cl)c2C)c1	nt	nt	nt	i	i
CCCCCCc1cc2cc(C(=O)Nc3ccccc3OC)c(=O)oc2cc1O	i	0.651µM	?	?	?
CC(=O)NC(Cc1ccccc1C)C(=O)NC1CCN(c2ncccc2[N+](=O)[O-])CC1 (stereo not drawn)	i	nt	nt	nt	nt
SMILES	ELG1 DNA repair	MCF10A rereplic	SW480 rerep	KB-V1 MDR tox	KB-3-1 tox
CN(Cc1ccccc1NCC(=O)Nc1ccccc1C#N)C1CCCCC1	i	i	i[1.84 µM]	i	i
Cc1ccc(O)c(C(=O)CC(=O)c2ccc(C(C)(C)C)cc2)c1	i	?	i	i	?
Cc1cc(-c2nnc(-c3ccccc3)c(-c3ccccc3)n2)c(C)o1	i	?	?	i	i
CCC(C)(C)n1nnnc1CN(Cc1cc2cc(OC)ccc2[nH]c1=O)C1CCCC1	?	5.8µM	?	18.4µM	i
COc1ccc(CN2CC[C@H]3C=CC[C@@H](C(=O)Nc4nccs4)[C@H]3C2=O)cc1OC	nt	nt	nt	i	i
CC1(C)CC(=O)C2=C(C1)OC1=C(C(=O)CC(C)(C)C1)C2c1ccc(O)cc1O	?	?	3.2µM	i	i
O=C(NNC(=O)c1ccccc1Br)c1ccc(SCC2CCCO2)c([N+](=O)[O-])c1 (stereo not drawn)	i	?	i	23µM	i
CCN(CC)S(=O)(=O)c1ccc(N2CCOCC2)c(NC(=O)C23CC4CC(CC(Cl)(C4)C2)C3)c1	9.2µM	?	i	23µM	i
CC(C)Cn1cc(C(=O)NCCCN2CCCC2=O)c2c3ccccc3n(C)c2c1=O	i	i	i	5.8µM	i
CCn1cc(C(=O)N[C@@H](CC(C)C)C(=O)NCCCn2ccnc2)c(=O)c2cc3c(cc21)OCO3	i	i	13µM	i	i
Cc1cccc(C(=O)NC(=S)Nc2c(C)n(C)n(-c3ccccc3)c2=O)c1	nt	i	i	i	i
COC(=O)c1ccccc1NC(=O)N1c2ccccc2CC1C (stereo not drawn)	i	?	i	23µM	i
O=C1C=C(c2ccc3ncccc3c2)C[C@@H](c2ccc(F)cc2)C1	?	i	i	i	i
Cn1c(=NC(=O)c2ccc(S(=O)(=O)N3CCCC3)cc2)sc2cc(F)ccc21	nt	nt	nt	?	i
COC(=O)c1ccc2c(c1)N(C)S(=O)(=O)c1cnc(SCC(=O)C(C)(C)C)nc1-2	16µM	i	i	i	i
Cc1ccc(Cl)cc1NC(=O)CC(O)(C(F)(F)F)C(F)(F)F	i	i	18.4µM	20.6µM	?
CCCCOc1ccccc1C1C(C(=O)OC)=C(C)N(C)C(C)=C1C(=O)OC	i	i	i	9.2µM	i
CCNc1cc(Nc2c(C)n(C)n(-c3ccccc3)c2=O)c([N+](=O)[O-])c2nonc12	i	i	i	i	i
Cc1cccc(-c2nnc(NC(=O)c3ccc(Cl)cc3)o2)c1	i	14.6µM	?	13µM	?
CCN(C)c1ccc(/C=N\n2nnnc2N)cc1	?	?	?	2.6µM	5.2µM
c1ccc(CCc2nn3c(Cn4nnc5ccccc54)nnc3s2)cc1	i	i	i	i	i
COc1ccccc1N(CC(=O)Nc1cc(C)on1)S(=O)(=O)c1cccc(C(F)(F)F)c1	i	i	i	i	i
O=C(NC1CCN(Cc2ccc(Cl)cc2Cl)CC1)c1ccccc1	13µM	i	i	i	i
O=C(Nc1ccn(-c2ccccc2)n1)c1ccc(S(=O)(=O)N2CCCCCC2)cc1	5.2µM	i	i	?	i
CC(C)CCNC(=O)c1c[nH]c2ccc(S(=O)(=O)N3CCOCC3)cc2c1=O	i	i	i	?	i
SMILES	ELG1 DNA repair	MCF10A rereplic	SW480 rerep	KB-V1 MDR tox	KB-3-1 tox
Cc1sc2ncnc(SCC(=O)c3cccs3)c2c1C	?	i	i	16µM	?
O=C(NCc1cccnc1)C(=O)NCC(c1ccco1)N1CCN(c2ccc(F)cc2)CC1 (stereo not drawn)	i	i	i	2.59µM	?
C=C(C)COc1ccc(-c2[nH]ncc2Oc2ccccc2OCC)c(O)c1	i	16µM	?	i	?
COc1cc(C(=O)NC(=S)Nc2nc(-c3ccc(F)cc3)cs2)cc(OC)c1OC	i	i	i	i	?
COc1ccc(C(=O)c2ccc(N(C)C)cc2)c2ccccc12	?	i	i	2.1µM	5.2µM
CNc1nc(-c2ccccc2)nnc1C(F)(F)F	i	i	i	i	i
